# Measured values as given in the supplement of paper PMC10720658.
# ± gives the standard deviation of the averaged measurements.
# Tested on: AEK1 (Tb927.3.2440)
# Assay: percent reduction in TR-FRET probe signal relative to DMSO control; higher = stronger displacement of ATP-site probe (binding)
# Details: 1 µM; incubation time 1 h
row,Structure (SMILES),percent reduction in TR-FRET probe signal [%]
1,O=c1[nH]c2ccccc2n1C1CCN(Cc2ccc(-c3nc4cc5nc[nH]c5cc4nc3-c3ccccc3)cc2)CC1,-9.38 ± 1.6
2,C/C(O)=C(\C#N)C(=O)Nc1cc(Br)ccc1Br,-3.29 ± 1.9
3,Cc1ccccc1-n1c(Cn2ncc3c(N)ncnc32)nc2cccc(C)c2c1=O,-5.42 ± 2.9
4,CC(C)(C)c1cc(C=C(C#N)C#N)cc(C(C)(C)C)c1O [Tyrphostin 9],15.1 ± 1.3
5,COc1ccc(N(C(=O)Oc2c(C)cccc2C)c2ccnc(Nc3ccc(N4CCN(C)CC4)cc3)n2)c(OC)c1,12.5 ± 3.4
6,CC(C)(C)c1cc(C=C(C#N)C#N)cc(Br)c1O,17.3 ± 12
7,N#CC(C#N)=Cc1ccc(O)c(O)c1,7.98 ± 17
8,COc1ccc2c(c1)/C(=C/c1cnc[nH]1)C(=O)N2,-2.34 ± 5.7
9,CCN1CCN(C(=O)Cc2ccc(Nc3ncc(F)c(Nc4ccc(C(=O)Nc5ccccc5Cl)cc4)n3)cc2)CC1 [Aurora A Inhibitor I],24.1 ± 4.8
10,O=c1[nH]c2ccc(Cl)cc2c(N[C@@H]2CN3CCC2CC3)c1-c1nc2ccccc2[nH]1,25.9 ± 11
11,Cn1cc(C2=C(c3cn(C4CCN(Cc5ccccn5)CC4)c4ccccc34)C(=O)NC2=O)c2ccccc21,-6.77 ± 7.9
